# Hits are enriched below; roughly 9.4% of the tested compounds scored in any of these assays.
# SMN2 splice up: SMN2 splice variant enhancement; HEK293 SMN2-luciferase splicing reporter, luminescence, 30-36 h; AID 1458; actives 2.8% (n = 210,000); Potency, µM (highest dose often 46.1 µM), most hits filed as activators; further: nearly all actives have a fitted effect of over 55% in size
#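 HEK293 cells carry an SMN2 […]–luciferase reporter in which exon 7 inclusion puts luciferase in frame. Cells were plated 10-12 h before compound addition, then incubated 30-36 h at 37C. ONE-Glo luminescence was read; sodium butyrate at 4.5 mM final served as control.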
# NPC1 prom act: activators of NPC1 promoter. actives 2.4% (n = 320,000). Huh7 NPC1 promoter luciferase reporter, 24 h. Potency, µM (highest dose often 9.22 µM), actives largely listed as activators; further: nearly all actives have a fitted effect of over 60% in size
#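 Huh7 cells stably carrying NPC1 promoter–luciferase, plated in Opti-MEM with 10% FBS for 2 h, were exposed to compound in DMSO for 24 h at 37 °C; luciferase reagent was added for 10 min and luminescence read.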
# FLuc counter: firefly luciferase modulation, counter-screen for miR-21 project. P08659. purified FLuc, Km substrates, luminescence inhibition. Potency, µM (top dose mostly 57.5 µM), hits mostly inhibitors. actives 6.9% (n = 360,000). AID 588342; further: nearly all actives have a fitted effect of over 55% in size
# Target sequence (P08659 whole entry, looked up): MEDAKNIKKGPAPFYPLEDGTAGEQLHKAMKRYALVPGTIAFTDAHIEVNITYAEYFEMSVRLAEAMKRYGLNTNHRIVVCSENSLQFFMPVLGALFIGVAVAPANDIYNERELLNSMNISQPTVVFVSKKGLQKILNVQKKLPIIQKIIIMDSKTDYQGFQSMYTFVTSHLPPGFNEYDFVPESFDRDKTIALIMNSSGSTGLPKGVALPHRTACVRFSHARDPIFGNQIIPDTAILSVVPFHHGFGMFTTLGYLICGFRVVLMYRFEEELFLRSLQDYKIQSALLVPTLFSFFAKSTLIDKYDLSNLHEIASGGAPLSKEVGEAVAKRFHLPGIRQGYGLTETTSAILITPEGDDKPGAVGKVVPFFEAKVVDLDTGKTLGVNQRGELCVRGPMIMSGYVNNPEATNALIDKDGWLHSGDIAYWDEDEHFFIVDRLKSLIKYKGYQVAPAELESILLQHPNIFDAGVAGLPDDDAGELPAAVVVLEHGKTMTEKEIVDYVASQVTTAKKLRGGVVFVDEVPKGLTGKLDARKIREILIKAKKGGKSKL
#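 Biochemical qHTS of compounds, final roughly 60 µM downward over six points, against 10 nM purified firefly luciferase using Km concentrations of substrates (10 uM D-luciferin, 10 uM ATP) in Tris acetate pH 7.5 buffer; luminescence output.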
# ELG1 DNA repair: ELG1-dependent DNA repair inhibition. HEK293T ELG1-luciferase reporter, luminescence, 16 h; DNA damage induced by 5-fluorouridine. Potency, µM (titrated, usually from 46.1 µM), most hits filed as inhibitors. actives 2.3% (n = 330,000). AID 504467; further: nearly all actives have a fitted effect of over 55% in size
#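 Cells (2,000 per well) received 5-fluorouridine plus test compound or DMSO and were incubated 16 hr at 37 °C, 5% CO2. Luciferase activity was read by luminescence 30 min after ONE-Glo addition; signal suppression marked inhibition of damage-induced ELG1 function.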
# Rab9 promoter act: activates the Rab9 promoter; Huh7 Rab9 promoter-luciferase reporter, luminescence, 24 h; Potency, µM (doses to about 9.22 µM), most hits filed as activators; actives 2.8% (n = 320,000); AID 485297; further: nearly all actives have a fitted effect of over 60% in size
#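 Luminescence from Amplite-detected luciferase (10 minutes, ambient) reports Rab9 promoter activation. Before that, stable Rab9-luciferase Huh7 cells (1500/well, reduced-serum OP-MEM I plus 10% FBS) were exposed to compound for 24 hours at 37C.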
# ELG1 genotox: induces genotoxicity in HEK293T cells with luciferase-tagged ELG1. HEK293T ELG1-luciferase reporter, luminescence, 16 h. Potency, µM (highest dose often 46 µM), hits mostly activators. actives 1.3% (n = 330,000). AID 504466; further: nearly all actives have a fitted effect of over 60% in size
#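 Screening used a luciferase reporter fused to human ELG1 in HEK293T cells. Luminescence was read on a CCD plate imager after 16 hr exposure and 30 min ONE-Glo incubation.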
# Hits are given with their value; i = inactive; ? = inconclusive; nt = not tested or not shown; [ ] = dose if it differs, or a comment. The call rests on the fitted dose curve; in most records, active means well fitted curve in the direction sought with a large enough effect; inconclusive means small, poorly fitted or top-dose-only effect, or another doubt; inactive means no such curve, though single readings can be large; an effect the other way counts as inactive or inconclusive.
SMILES,SMN2 splice up,NPC1 prom act,FLuc counter,ELG1 DNA repair,Rab9 promoter act,ELG1 genotox
O=C(N/N=C/c1ccc(-c2ccccc2[N+](=O)[O-])o1)c1cccnc1,i,i,?,i,i,i
NCC(=O)NC1(C(=O)O)CCCC1,i[9.22 µM],nt,nt,nt,nt,nt
CCN1c2cc(C)ccc2-n2cccc2C12CCN(C(=O)Nc1cc(OC)c(OC)c(OC)c1)CC2,nt,nt,i,nt,nt,nt
COc1ccc(CC(=O)N2CCC(c3ccccc3)C2)cc1 (configuration not stated),i,i,?,?,?,?
C=Cc1ccc(Cn2c(=O)n(-c3cccc(Cl)c3)c(=O)c3c4c(sc32)CN(C(C)=O)CC4)cc1,i,nt,i,nt,nt,nt
Clc1ccc(-c2cc(CSc3cccc(Cl)c3)on2)cc1,i,i,?,i,i,i
Cc1cc(NC(=O)Cc2ccccc2)cc(-c2nc3ccccc3o2)c1O,i,nt,i,nt,nt,nt
CCOc1ccc(NC(=O)CN2C(=O)C(c3ccccc3)=NC23CCC(C)CC3)cc1 (configuration not stated),i,nt,i,nt,nt,nt
CC(Oc1ccccc1)C(=O)Nc1nc(-c2ccncc2)cs1 (configuration not stated),nt,i,i,i,i,i
OC1CCCN(c2c3c(nc4cc(-c5cccc(Cl)c5)nn24)CCC3)C1 (configuration not stated),i,i,i,21µM,i,i
CNC(=O)Nc1ccc2snnc2c1,i,i,i,i,i,i
NC(=O)C1CCN(Cc2ccc(OCc3ccccc3)cc2)CC1,nt,2.5µM,15µM,?,?,?
CCC1CCCCN1S(=O)(=O)c1ccc(NC(=O)c2cccs2)cc1 (configuration not stated),i,i,i,21µM,i,i
CC1(C)CC(=O)c2sc(NC(=O)c3ccco3)nc2C1,?,?,6µM,?,i,21µM
N#Cc1ccccc1NC(=O)C(=O)NCC(c1ccc2c(c1)OCO2)N1CCOCC1 (configuration not stated),nt,nt,i,nt,nt,nt
O=C(c1ccc(N2CCOCC2)cc1)c1cccs1,2.51µM,0.891µM,1.9µM,?,1.12µM,?
Cn1c(SCc2ccc(F)cc2)nc2ccc(C(=O)NCc3cccc(Cl)c3)cc21,i,nt,i,nt,nt,nt
CC(=Nc1ccccc1)c1sc2ccccc2c1O,11.2µM,i,1.51µM,?,?,2.91µM
Clc1ccsc1-c1csc(-c2cccnc2)n1,i,i,10.7µM,?,?,?
O=C(COc1ccc(Br)cc1)Nc1ccc(-c2nnc(-c3ccco3)o2)cc1,8.9µM,4µM,i,?,2.2µM,i
Cc1ccc(-n2c(-c3ccccc3)c[n+]3c2CCC3)cc1,i,i,i,1.6µM,i,i
Cc1noc(C)c1-c1nccc(NCc2cccnc2)n1,i,nt,nt,nt,nt,nt
O=C(/C=C/c1ccc2ccccc2n1)N1CCN(S(=O)(=O)c2ccc(F)cc2)CC1,nt,i,i,?,i,i
Cc1ccsc1/C=N/NC(=O)c1c[nH]c2ccccc12,?,4.5µM,12µM,?,2.5µM,?
Cc1cccc(N2CCN(C(=O)CCn3c(=O)[nH]c4ccccc4c3=O)CC2)c1C,i,i,i,9.2µM,i,i
SMILES,SMN2 splice up,NPC1 prom act,FLuc counter,ELG1 DNA repair,Rab9 promoter act,ELG1 genotox
COC(=O)c1cc2sccc2n1Cc1nc(-c2cccc(Br)c2)oc1C,i,nt,i,nt,nt,nt
O=C(CSc1n[nH]c(-c2ccncc2)n1)NC1CCS(=O)(=O)C1 (configuration not stated),i,i,i,i,i,i
O/N=C1/CCCSc2ccccc21,i,i,i,i,i,i
C=CCn1c(SCC(=O)Nc2cccnc2Cl)nnc1-c1ccc(C(C)(C)C)cc1,nt,i,21µM,?,i,i
CC#CCN1c2ccccc2[C@]23C[C@@H](C(=O)OC)N(C(=O)COCc4ccccc4)C2=NC(C(=O)OC)=C(C(=O)OC)[C@H]13,i[9.22 µM],nt,nt,nt,nt,nt
CC(=O)Nc1cccc(NC(=O)CSc2cn(CC(=O)N3CCCCCC3)c3ccccc23)c1,nt,nt,i,nt,nt,nt
CC(=O)Nc1nc(C)c(-c2csc(Nc3ccc(O)cc3)n2)s1,i,i,?,?,i,i
CCN(CC)C(=O)Cn1c(=O)n(-c2ccc(C)c(C)c2)c(=O)c2c3c(sc21)CCCCC3,i,nt,i,nt,nt,nt

# From PubChem
